# Experimental data as given in PMC12136788.
# Over roughly 24,000 sequences, “enrichment r” has its median near 0.99; the highest 2% begin near 3.7. Shown is part of a subset that was picked to be rich in the highest values.
# T1: UNK ZnF1-3 (human, UniProt Q9C0B0 31-174)
# T1 sequence: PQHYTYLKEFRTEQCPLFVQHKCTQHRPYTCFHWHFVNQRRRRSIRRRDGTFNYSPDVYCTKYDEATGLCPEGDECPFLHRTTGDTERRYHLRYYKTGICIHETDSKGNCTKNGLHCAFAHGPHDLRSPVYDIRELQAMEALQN
# B1: 19477749_19479453_500_CDS_ENSMUSG00000028228_ENSMUST00000029885|mouse|control|control (ssRNA)
# RNA: GGGAGUUCUACAGUCCGACGAUCUCUGGCUUCCAUUUCAAACAAUACCACUCUGUUAUCCUUUAUUUCUUCUGCUGAAAUCGUAAUACUCCCUUUCCCUGCAGGUUUGCCAUUUUUGAGCACCAGUGGUCGAGUUAGCUUCUUCAACAGAGGAUUGAGCAUCA
# B2: chr2:9572718:9572719:+_ENSG00000119203_ENST00000238112|hu_mus|FALSE|FALSE (ssRNA)
# RNA: GGGAGUUCUACAGUCCGACGAUCGACGUGGCCGGCAUGGUAACACCAGAACUUGAUUCCUGCAACUUCCUUAACUUCAUGAAAAUUGAUGGUUUCGAUUUUGUCCAUGCUUUCUUCCAAGUCUGUCUCAGUGUACAGCAUGUCCAACAGAGGAUUGAGCAUCA
# B3: chr17:61655871:61655872:+_ENSG00000136485_ENST00000310827|hu_hu|FALSE|FALSE (ssRNA)
# RNA: GGGAGUUCUACAGUCCGACGAUCGGUGGGGUAUGGGUGGUCAAAGGUGUUUCUGCAAAUAAACUCUGAACUCUCCUCAUCUAAACCAACAAGCUGAACCUUGUUGUUGUACUCCUCCACGAAGCUGCCCAGCGCCAAGCGAAACAACAGAGGAUUGAGCAUCA
# B4: chr5:37680062:37680063:+_ENSMUSG00000029121_ENSMUST00000031004|mus_hu|mus_mus_mus_hu_False|1_18 (ssRNA)
# RNA: GGGAGUUCUACAGUCCGACGAUCUUUGGGUGUAGCUGGUACCUCGUACACAGGACCGUCAUACAUGCCCCUGGAAACCCCUUGCAAUCCAAAAACCUUAUUCCUGAUUUUGACGCGCUGGUAGAGAUGCUCCGGGAAUGGCUUCAACAGAGGAUUGAGCAUCA
# B5: chr17:45747064:45747065:+_ENSG00000108424_ENST00000290158|hu_hu|hu_hu_hu_mus_True|38_98 (ssRNA)
# RNA: GGGAGUUCUACAGUCCGACGAUCGCCCACAGUCCACGCAGCUGUAUCUCGAACAACUACACUGGGGUCUUUCAUUAGUUCUAUUAGGGUGGGCAUAGCCUGUAUAACUAAUGGUUUCAGUUGAUUAGGCUCUGGUCCUUCCAACAACAGAGGAUUGAGCAUCA
# B6: chr1:244855233:244855234:+_ENSG00000121644_ENST00000302550|hu_mus|hu_hu_hu_mus_True|98_98 (ssRNA)
# RNA: GGGAGUUCUACAGUCCGACGAUCCAUCAGAUGGUAGGCAUUGCCUUUAUACUCUUUCCCCAGUUCUUCUACAAUUUUCUCUAUAUCAUCUUCUAGAAAGUCCGUACUUCCUAGAACAACAGCUUCUUUAAAUUUAAAUGUUUCCAACAGAGGAUUGAGCAUCA
# Molecular target: T1, UNK ZnF1-3
# Experiment: nsRBNS (natural sequence RNA bind-n-seq); RBNS binding buffer (assumed for nsRBNS): 25 mM Tris pH 7.5, 150 mM KCl, 3 mM MgCl2, 0.01% Triton X-100, 500 ug/ml BSA, 20 U/ml SUPERase-In, 4 C; UNK is unkempt and MSI1 is Musashi-1; names of the RNAs are library labels; protein concentration not given here; high values mean tight binding
row,Binder,binding signal
1,B1,0.645 enrichment R
2,B2,0.798 enrichment R
3,B3,1.21 enrichment R
4,B4,0.867 enrichment R
5,B5,0.573 enrichment R
6,B6,1.59 enrichment R
